The list is not random: actives were taken first. Their share in the collection is about 5.4%.
ALOX15B inhib – 15-hLO-2 (ALOX15B) enzyme inhibition; AID 881; purified 15hLO-2, xylenol orange hydroperoxide absorbance; 0.56% of 110,000 active; Potency, µM (series often up to 57.1 µM), inactives show at the highest dose activity change, negative = inhibition, usual class: inhibitors; O15296; further: potency means the concentration at half of the fitted maximal effect; nearly all actives have a fitted effect of over 60% in size
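Purified human 15hLO-2 (50 nM) preincubated 15 min with compound, then 45 uM arachidonic acid for 90 min at RT in 25 mM Hepes pH 7.5, 0.01% Triton X-100. Hydroperoxide detected by Fe-xylenol orange; 573/405 nm absorbance ratio.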
12-hLO inh – 12-hLO (ALOX12) enzyme inhibition; P18054; purified 12-hLO, xylenol orange hydroperoxide absorbance; Potency, µM (top dose mostly 57.1 µM), for inactives: at the top dose activity change, negative = inhibition, hits mostly inhibitors; 0.12% of 150,000 active; further: potency means the concentration at half of the fitted maximal effect; nearly all actives have a fitted effect of over 55% in size
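Purified human 12hLO (150 nM), preincubated 15 min with compound, then 40 uM arachidonic acid for 30 min, room temperature, Hepes pH 7.0 with 0.01% Triton X-100. Hydroperoxide detected by ferrous iron/xylenol orange; 573/405 nm absorbance ratio gives reaction progress.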
PNC assembly inh – inhibitors of perinucleolar compartment assembly; PC3M PTB-GFP, PNC prevalence imaging, 16 h; stronger effect = lower value; activity change (PNC), negative = inhibition, % at 10 µM; 3.1% of 140,000 active;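 active means readout at or below -70, meaning at least 70% loss of cells showing the perinucleolar compartment, a nuclear body marking cancer cells; inconclusive means readout between -30 and a set limit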;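 further: plate controls were DMSO wells for no effect and camptothecin positive control wells for full effect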
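Compounds are pinned in duplicate onto adhered PC3M cells stably expressing GFP-tagged PTB and incubated 16 h at 37 C. Cells are then fixed, nuclei stained with Hoechst, and PNC-positive cells counted.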
HPGD inh – blocks human HPGD enzyme activity; P15428; Potency, µM, for inactives: at the highest dose activity change, negative = inhibition, usual class: inhibitors; 4.3% of 150,000 active; AID 894; purified HPGD, NADH fluorescence kinetic, PGE2 substrate; active means well fitted inhibition curve with a large enough effect, not every such curve was filed as active; inconclusive means small, poorly fitted or top-dose-only effect, or another doubt; inactive means no such curve, though single readings can be large or run the other way; further: potency means the concentration at half of the fitted maximal effect
Target sequence (P15428 whole entry, looked up): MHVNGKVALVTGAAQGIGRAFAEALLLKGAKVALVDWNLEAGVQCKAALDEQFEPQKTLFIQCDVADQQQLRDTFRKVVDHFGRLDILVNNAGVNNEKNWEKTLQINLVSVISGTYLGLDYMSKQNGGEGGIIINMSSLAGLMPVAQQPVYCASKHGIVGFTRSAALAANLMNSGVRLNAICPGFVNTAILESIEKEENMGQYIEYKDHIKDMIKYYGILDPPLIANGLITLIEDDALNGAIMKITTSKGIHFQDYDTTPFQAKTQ
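20 nM HPGD preincubated 15 min at room temperature with compound in 50 mM Tris-HCl pH 8, 0.01% Tween 20. Started with 1 mM NAD+ and 30 uM prostaglandin E2; NADH fluorescence (360/450 nm) read 5 times over 30-s intervals, last minus first.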
IMPase Li inh – membrane-permeable IMPase blocker, potentiated with lithium; CHO-M1 cells, IP1 TR-FRET (IP-One), carbachol + lithium; Potency, µM (series often up to 59.4 µM), without a hit: at the highest dose activity, negative = IMPase inhibition, actives largely listed as inhibitors; 0.35% of 210,000 active; AID 1457;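 further: IP1 builds up when IMPase is blocked and the TR-FRET signal falls; potency means the concentration at half of the fitted maximal effect; plate controls were basal vehicle for no effect and high inhibitor control for full effect; nearly all actives have a fitted effect of over 50% in size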
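IP1 accumulation measured by competitive TR-FRET in lysed CHO-M1 cells after 30 min compound exposure at 37C, with a small lithium addition to potentiate weak responses. Hill-equation AC50 from ratio and donor-channel data.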
IMPase cell inh – IMPase inhibition in cells; P97697; CHO-M1 cells, IP1 accumulation, HTRF TR-FRET ratio; inhibition (IP1 accumulation), % at 46.1 µM; 120,000 tested, under 10 active; AID 901; active means well fitted curve in the direction sought with a large enough effect in the signal ratio, not every such curve was filed as active; inconclusive means small, poorly fitted or top-dose-only effect, or a change in a side signal; inactive means no such curve, though single readings can be large or run the other way; the % refers to the signal ratio;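 further: cells stimulated with carbachol in lithium chloride buffer; plate controls were DMSO basal wells for no effect and reference inhibitor wells for full effect; higher means more IMPase inhibition seen as more IP1 and lower FRET ratio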
Target sequence (P97697 whole entry, looked up): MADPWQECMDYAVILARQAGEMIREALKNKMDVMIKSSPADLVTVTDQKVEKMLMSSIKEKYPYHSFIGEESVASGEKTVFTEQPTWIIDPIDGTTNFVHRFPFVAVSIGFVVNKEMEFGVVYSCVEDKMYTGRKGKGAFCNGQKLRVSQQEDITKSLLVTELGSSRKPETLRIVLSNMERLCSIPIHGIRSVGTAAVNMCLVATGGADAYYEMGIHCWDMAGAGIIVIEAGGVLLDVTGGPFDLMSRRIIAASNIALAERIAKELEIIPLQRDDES
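Elevated IP1 in lysates lowers TR-FRET signal (665/620 ratio and 620 channel reported). Cells were CHO-M1, given carbachol (50 uM as added) plus 50mM LiCl, pH 7.4, 30 min, 37C; compounds titrated up to 46 uM; AC50 by Hill equation.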
* hit, by the source's call; ? = inconclusive; · = no result given; [ ] = remark or other dose. Unless noted, the call rests on the fitted dose curve; in most records, active means well fitted curve in the direction sought with a large enough effect; inconclusive means small, poorly fitted or top-dose-only effect, or another doubt; inactive means no such curve, though single readings can be large; an effect the other way counts as inactive or inconclusive. Unless noted, on the % scale 0 is the no-effect control and ±100 the full control effect.

SMILES	ALOX15B inhib	12-hLO inh	PNC assembly inh	HPGD inh	IMPase Li inh	IMPase cell inh
COc1cc(C2c3c(oc4ccccc4c3=O)C(=O)N2c2nnc(C(C)C)s2)cc(OC)c1OC (stereo not given)	·	·	·	·	·	-5
O=[N+]([O-])c1ccc(N2CCCC2)cc1N1CCCC1	·	-9%	-27	-15%	2%[38.3 µM]	14
CCN(CC)C(=O)c1ccc(S(=O)(=O)N2CCC(c3nc4ccccc4s3)CC2)cc1	·	4%	-100*	-21%	13%	-11
O=S(=O)(N/N=C\c1ccc(-c2ccccc2Cl)o1)c1ccccc1	·	-24%	?	16µM*	6%	5
Cc1ccc2nc3sc(C(=O)N4CCOCC4)c(N)c3cc2c1	-7%	-8%	-11	25µM*	-1%[38.3 µM]	?
CCOc1ccc(N2C(=O)CSC2c2ccncc2)cc1 (stereo not given)	·	-3%	-100*	-10%	4%	-4
O=C1CC(c2ccco2)CC(O)=C1C=NCCN1CCNCC1 (stereo not given)	10%	-5%	-30	-17%	33%[38.3 µM]	0
O=C1NCCCc2c1oc1ccc(O)cc21	?	-2%	-5	-19%	-3%[38.3 µM]	-4
O=C1Nc2ccccc2C1=Nc1ccc(-c2nnc3n2CCCCC3)cc1	-5%	-2%	3	5µM*	31%[38.3 µM]	-5
CCOc1ccc(NC(=O)C2CCCN(S(=O)(=O)c3ccc(Br)s3)C2)cc1 (stereo not given)	·	·	·	·	·	14
CC(C)(SCc1ccccc1)[C@H](N)C(=O)O	-2%[11.4 µM]	-3%[11.4 µM]	·	2%	-2%	·
CCCOc1ccc(CSc2nc3ccccc3[nH]2)cc1	15%	3%	74	-20%	17%[38.3 µM]	8
NS(=O)(=O)c1ccc(CCNC(=O)c2cc(-c3ccc(Br)cc3)nc3ccccc23)cc1	·	·	·	·	15%	·
O=C(c1ccco1)n1c(=S)nc2ccccn21	2%	-4%	-13	11µM*	8%[38.3 µM]	2
NC(=O)C/C=C\CC(N)=O	-2%[11.4 µM]	2%[11.4 µM]	·	-12%	-1%	·
Cc1cc(C=O)c(C)n1-c1ccc(N2CCCC2)c([N+](=O)[O-])c1	-5%	-19%	-20	14µM*	6%[38.3 µM]	7
Cc1noc(C)c1CSc1nc2[nH]ncc2c(=O)n1-c1ccccc1	·	0%	-100*	-14%	8%	11
Cc1nc2cnc(N(C)C)nc2n(CCc2ccccc2)c1=O	22%	·	·	·	15%	·
Cc1ccc(C#N)cc1	-1%	-3%	·	3%	0%	·
C=C1CC[C@H](O)C/C1=C/C=C1\CCC[C@]2(C)[C@H]1CC[C@H]2[C@@H](C)/C=C\[C@@H](C)C(C)C	4%[25.6 µM]	0%[25.6 µM]	·	-6%	-5%	3[20.6 µM]
COc1ccc(N(C(=O)c2ccccc2C)S(=O)(=O)c2cccs2)cc1	·	-2%	-97*	-15%	7%	·
COc1cc2c(cc1NC(=O)c1cccc(S(=O)(=O)N(C)C)c1)oc1ccccc12	·	-2%	-107*	?	-4%	·
COc1cccc(OC)c1CNC(=O)CCSCc1ccccc1F	·	·	·	·	0%	·
COc1cc(/C=C(/NC(=O)c2ccccc2)C(=O)Nc2ccccc2)c([N+](=O)[O-])cc1OC	-12%	-19%	110	-3%	?	-13
CC(C)(CCC(C)(C)c1ccccc1)c1ccccc1	-8%[11.4 µM]	2%[11.4 µM]	·	-2%	13%	·
SMILES	ALOX15B inhib	12-hLO inh	PNC assembly inh	HPGD inh	IMPase Li inh	IMPase cell inh
CN(C)C(=O)c1ccc(Oc2ccc(C(=O)N(C)C)cc2)cc1	-7%	0%	27	16µM*	7%[38.3 µM]	4
CCN(CC)CC(=O)N(CC(=O)Nc1c(C)cc(C)cc1C)C1CCCCC1	7%	7%	6	-10%	20%[38.3 µM]	?
CCc1nnc(NS(=O)(=O)c2ccc(NC(=S)NC(=O)/C=C/c3ccccc3)cc2)s1	·	?	-19	?	-2%	2
c1ccc(CN2CC[C@@H](CNc3ncnc4ccccc34)C2)cc1	10%[11.4 µM]	-2%[11.4 µM]	·	0%	8%	·
Cc1cc(C(=O)COc2ccccc2Cl)c(C)n1-c1ccc2c(c1)OCO2	·	-5%	-106*	?	18%	·
N#C/C(=C\c1ccc(N2CCCCC2)o1)C(=O)Nc1cccc(Br)c1	·	0%	-108*	-18%	9%	·
CC(C)c1nnc(SCC(=O)NCc2ccc3c(c2)OCO3)n1C	·	-3%	-100*	-15%	7%	-7
Cc1ccc2[nH]c3c(NCCN4CCOCC4)ncnc3c2c1	19%	6%	-84*	-15%	29%[38.3 µM]	7
C[C@H]1CN(CCO)CCN1c1ccccc1	0%[11.4 µM]	3%[11.4 µM]	·	-4%	-16%	·
Cc1cccc(Cc2c(C)nc3nc(SCC(=O)NCc4ccco4)nn3c2C)c1	-27%	1%	20	16µM*	3%[38.3 µM]	0
O=C(CN1CCN(CC(=O)Nc2ccccc2C(F)(F)F)CC1)Nc1ccccc1F	-8%	0%	?	-8%	6%	18
Cc1cccc(N2CCN(C(=O)C3CCCN(S(=O)(=O)c4ccc(Br)s4)C3)CC2)c1C (stereo not given)	·	·	·	·	·	2
CC1CCc2c(sc3nc(CSc4n[nH]c(N)n4)[nH]c(=O)c23)C1 (stereo not given)	·	-2%	-95*	-16%	1%	·
C=CCc1cccc(/C=N/NC(=O)CNc2cccc3ccccc23)c1O	·	6%	-84*	-25%	17%	·
Cc1cc(C(F)(F)F)c2c(N)c(C(=O)Nc3cc(C)on3)sc2n1	6%	-8%	8	-13%	11µM*	-10
CCCOc1ccc(C(=O)Nc2ccc(-c3cc4ccccc4oc3=O)c(C)c2)cc1	·	·	·	·	·	-9
c1ccc(-n2c(SCc3nc(-c4cccs4)no3)nnc2-c2ccco2)cc1	-28%	-18%	?	32µM*	32%[38.3 µM]	21
CC(C)CC(=O)Nc1ccc(Nc2ccccc2)cc1	·	7%	-100*	11µM*	56%	-7
CCCCC(CC)CNC(=O)CC1Nc2c3ccccc3nc(=S)n2C1=O (stereo not given)	·	·	·	·	13µM*	·
